Records with an inconclusive call do not appear. Activity calls are given as the source filed them. Calls come from the whole dose curve; as a rule, active = well fitted curve in the direction sought with a large enough effect; inconclusive = small, poorly fitted or top-dose-only effect, or another doubt; inactive = no such curve, though single readings can be large; an effect the other way counts as inactive or inconclusive.
Key:
[1] = Quantitative High-Throughput drug screen in 47 multiple myeloma cell lines against the NCATS MIPE library collection: EJM_DSMZ cell viability assay (AID 1918926; note: nearly all actives have a fitted effect of over 30% in size)
In short: (§1)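 Steps: seed 500 cells per well; pin-transfer MIPE 4.0 library; incubate 48 h at 37C, 5% CO2, humidified; add CellTiter-Glo, 5 min room temperature; read luminescence.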

[2] = Quantitative High-Throughput drug screen in 47 multiple myeloma cell lines against the NCATS MIPE library collection: ARD_JJKsccE7 cell viability assay (AID 1918929; note: potency is the fitted concentration of half-maximal effect)
In short: as §1

[3] = Quantitative High-Throughput drug screen in 47 multiple myeloma cell lines against the NCATS MIPE library collection: Karpas620_DSMZ cell viability assay (AID 1918959); note: nearly all actives have a fitted effect of over 30% in size; note: potency is the fitted concentration of half-maximal effect
In short: (§2)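 Luminescent ATP measurement with CellTiter-Glo gives viability, scaled between DMSO-only wells (100%) and media-only wells (0%). Cells, 500 per well, faced library compounds for 48 hours at 37C.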

[4] = Quantitative High-Throughput drug screen in 47 multiple myeloma cell lines against the NCATS MIPE library collection: H1112_PLB cell viability assay (AID 1918967; note: nearly all actives have a fitted effect of over 30% in size; note: potency is the fitted concentration of half-maximal effect)
In short: as §1

[5] = Quantitative High-Throughput drug screen in 47 multiple myeloma cell lines against the NCATS MIPE library collection: Karpas25_ECACC cell viability assay (AID 1918968; note: nearly all actives have a fitted effect of over 35% in size; note: potency is the fitted concentration of half-maximal effect)
In short: as §1

[6] = Quantitative High-Throughput drug screen in 47 multiple myeloma cell lines against the NCATS MIPE library collection: KMS27_JCRB cell viability assay (AID 1918970); note: nearly all actives have a fitted effect of over 30% in size; note: potency is the fitted concentration of half-maximal effect
In short: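 Myeloma cells (500 per well) were exposed to MIPE 4.0 compounds for 48 h at 37 °C, 5% CO2; viability was read as ATP luminescence with CellTiter-Glo, normalized to DMSO-only (100%) and media-only (0%) wells.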

[7] = Quantitative High-Throughput drug screen in 47 multiple myeloma cell lines against the NCATS MIPE library collection: Delta47_JCRB cell viability assay (AID 1918925; note: nearly all actives have a fitted effect of over 45% in size; note: potency is the fitted concentration of half-maximal effect)
In short: as §1

[8] = Quantitative High-Throughput drug screen in 47 multiple myeloma cell lines against the NCATS MIPE library collection: AMO1_DSMZ cell viability assay (AID 1918927; note: nearly all actives have a fitted effect of over 30% in size; note: potency is the fitted concentration of half-maximal effect)
In short: as §1

[9] = Quantitative High-Throughput drug screen in 47 multiple myeloma cell lines against the NCATS MIPE library collection: JIM3_ECACC cell viability assay (AID 1918963; note: nearly all actives have a fitted effect of over 35% in size; note: potency is the fitted concentration of half-maximal effect)
In short: as §2

[10] = Quantitative High-Throughput drug screen in 47 multiple myeloma cell lines against the NCATS MIPE library collection: JIM1_ECACC cell viability assay (AID 1918964; note: potency is the fitted concentration of half-maximal effect)
In short: as §1

[11] = Quantitative High-Throughput drug screen in 47 multiple myeloma cell lines against the NCATS MIPE library collection: INA6_PLB cell viability assay (AID 1918965; note: nearly all actives have a fitted effect of over 55% in size; note: potency is the fitted concentration of half-maximal effect)
In short: as §1

[12] = Quantitative High-Throughput drug screen in 47 multiple myeloma cell lines against the NCATS MIPE library collection: KMM1_JCRB cell viability assay (AID 1918960); note: nearly all actives have a fitted effect of over 30% in size; note: potency is the fitted concentration of half-maximal effect;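 for viability (% of DMSO): 100% = DMSO-treated cells and 0% = medium-only wells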
In short: (§3)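 Luminescence from CellTiter-Glo, taken after 5 min at room temperature, reports cellular ATP as viability. Cells (500 per well) had been treated 48 h at 37 °C with MIPE 4.0 compounds, scaled between DMSO and medium-only controls.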

[13] = Quantitative High-Throughput drug screen in 47 multiple myeloma cell lines against the NCATS MIPE library collection: KHM11_PLB cell viability assay (AID 1918962); note: nearly all actives have a fitted effect of over 35% in size; note: potency is the fitted concentration of half-maximal effect
In short: as §2

[14] = Quantitative High-Throughput drug screen in 47 multiple myeloma cell lines against the NCATS MIPE library collection: JJN3_DSMZ cell viability assay (AID 1918966; note: nearly all actives have a fitted effect of over 50% in size; note: potency is the fitted concentration of half-maximal effect)
In short: as §1

[15] = Quantitative High-Throughput drug screen in 47 multiple myeloma cell lines against the NCATS MIPE library collection: KMS12BM_JCRB cell viability assay (AID 1918971); note: nearly all actives have a fitted effect of over 35% in size; note: potency is the fitted concentration of half-maximal effect
In short: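 Myeloma cell lines, 500 cells per well, exposed to MIPE 4.0 library compounds for 48 h at 37C, 5% CO2. Viability from ATP by CellTiter-Glo luminescence; normalised to DMSO (100%) and media-only (0%) wells.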

[16] = Quantitative High-Throughput drug screen in 47 multiple myeloma cell lines against the NCATS MIPE library collection: ARP1_JJKsccF8 cell viability assay (AID 1918928; note: nearly all actives have a fitted effect of over 40% in size; note: potency is the fitted concentration of half-maximal effect)
In short: as §3

[17] = Quantitative High-Throughput drug screen in 47 multiple myeloma cell lines against the NCATS MIPE library collection: Karpas417_ECACC cell viability assay (AID 1918961); details: Karpas417 myeloma viability, CellTiter-Glo ATP luminescence, 48 h; viability (% of DMSO): at 45.8 µM (top of the series) unless noted; note: potency is the fitted concentration of half-maximal effect
In short: as §1

Nc1nccc(-c2ccc3noc(-c4ccc(Cl)cc4)c3c2)n1
inactive: Potency [1] | Potency [2] | Potency [3] | Potency [4] | Potency [5] | Potency [6]

OCCC#Cc1nc(-c2ccc(F)cc2)c(-c2ccncc2)n1CCCc1ccccc1
active: Potency [7] 13.2 µM | Potency [8] 23.5 µM | Potency [2] 16.6 µM | Potency [3] 20.9 µM | Potency [9] 23.5 µM | Potency [10] 13.2 µM | Potency [11] 26.4 µM | Potency [4] 5.9 µM | Potency [5] 16.6 µM | Potency [6] 23.5 µM

Nc1nc2ccc(OC(F)(F)F)cc2s1
inactive: Potency [1] | Potency [3] | Potency [12] | Potency [13] | Potency [9] | Potency [11] | Potency [4] | Potency [5] | Potency [6]
active: Potency [7] 13.2 µM | Potency [2] 16.6 µM | Potency [14] 16.6 µM | Potency [15] 16.6 µM

Cc1cnc(NC(=O)C2=C(O)c3ccccc3S(=O)(=O)N2C)s1
inactive: Potency [7] | Potency [8] | Potency [16] | Potency [3] | Potency [12] | Potency [9] | Potency [10] | Potency [14] | Potency [4] | Potency [5] | Potency [6] | Potency [15]

COc1ccc(-c2oc3cc(OC)ccc3c2C(=O)c2ccc(C#N)cc2)cc1
inactive: Potency [9] | Potency [11] | Potency [14] | Potency [15]
active: Potency [8] 7.43 µM | Potency [2] 10.5 µM | Potency [3] 1.66 µM | Potency [10] 6.62 µM | Potency [6] 2.09 µM

CC(=O)NC(C)c1ccc(Oc2ccc(OC(C)C)cc2)cc1 (stereo unspecified)
inactive: Potency [10]
active: Potency [16] 16.6 µM | Potency [3] 0.296 µM | Potency [12] 2.64 µM | Potency [9] 3.32 µM | Potency [14] 16.6 µM | Potency [4] 2.96 µM | Potency [5] 3.72 µM | Potency [15] 13.2 µM

Cc1[nH]c(=O)c(C#N)cc1-c1ccncc1
inactive: Potency [3] | Potency [13] | Potency [15]
active: Potency [7] 7.43 µM | Potency [8] 23.5 µM | Potency [9] 18.7 µM | Potency [11] 14.8 µM | Potency [5] 9.35 µM | Potency [6] 1.32 µM

CCOC(=O)N[C@@H]1CC[C@@H]2[C@@H](C1)C[C@H]1C(=O)O[C@H](C)[C@H]1[C@@H]2C=Cc1ccc(-c2cccc(F)c2)cn1
active: Potency [8] 18.7 µM | Potency [2] 18.7 µM | Potency [6] 18.7 µM | Potency [15] 20.9 µM

COc1ccc(-c2c(-c3ccc(O)cc3O)n[nH]c2C)cc1
inactive: Potency [13]
active: Potency [8] 42.9 µM | Potency [3] 42.9 µM | viability (% of DMSO) [17] 34.5% [at 92.2 µM] | Potency [11] 38.2 µM | Potency [5] 27 µM | Potency [15] 27 µM

Nc1ncnc2nc(-c3ccc(N4CCOCC4)nc3)cc(-c3cccc(Br)c3)c12
active: Potency [9] 18.7 µM | Potency [11] 18.7 µM
inactive: Potency [3] | Potency [17] | Potency [13] | Potency [6]

NC(=O)c1ccc(-c2nc(-c3ccc4c(c3)OCCO4)c(-c3ccccn3)[nH]2)cc1
inactive: Potency [1] | Potency [9] | Potency [4] | Potency [15]
active: Potency [16] 4.18 µM

COc1ccc(C2=N[C@H](c3ccc(Cl)cc3)[C@H](c3ccc(Cl)cc3)N2C(=O)N2CCNC(=O)C2)c(OC(C)C)c1
inactive: Potency [2] | Potency [3] | Potency [12]
active: Potency [7] 2.35 µM | Potency [8] 1.66 µM | Potency [16] 16.6 µM | Potency [9] 18.7 µM | Potency [4] 18.7 µM | Potency [15] 20.9 µM

O=C1[C@H](Cc2ccc(O)cc2)N2C(=O)CCN(C(=O)NCc3ccccc3)[C@H]2CN1Cc1cccc2ccccc12
inactive: Potency [3] | Potency [12] | Potency [17]
active: Potency [16] 4.18 µM | Potency [13] 2.96 µM | Potency [14] 7.43 µM | Potency [5] 14.8 µM | Potency [15] 4.18 µM

O=S(=O)(N=Cc1c(O)ccc2ccccc12)c1cccs1
inactive: Potency [1] | Potency [10] | Potency [15]
active: Potency [9] 3.32 µM | Potency [11] 2.64 µM | Potency [4] 16.6 µM | Potency [5] 1.05 µM

CCOC(=O)N1CCC(=C2c3ccc(Cl)cc3CCc3cccnc32)CC1
inactive: Potency [8] | Potency [12] | Potency [9] | Potency [10] | Potency [4] | Potency [5]
active: Potency [16] 20.9 µM | Potency [2] 0.0017 µM | Potency [15] 23.5 µM

c1ccc(-c2nn3c(c2-c2ccnc4cc(OCCN5CCOCC5)ccc24)CCC3)nc1
active: Potency [4] 4.18 µM | Potency [15] 26.4 µM
inactive: Potency [2] | Potency [3] | Potency [12] | Potency [9] | Potency [6]

Cc1cc([C@@H](C)Nc2ccccc2C(=O)O)c2nc(N3CCOCC3)cc(=O)n2c1
active: Potency [7] 2.7 µM | Potency [16] 0.481 µM | viability (% of DMSO) [17] 5.47% [at 92.2 µM] | Potency [9] 13.6 µM | Potency [11] 13.6 µM | Potency [5] 3.03 µM | Potency [6] 10.8 µM

Cc1cc(-c2ccc(CC(=O)Nc3ccc(-c4cccnc4)cc3)cc2)ccn1
active: Potency [8] 18.7 µM | Potency [2] 16.6 µM | Potency [12] 14.8 µM | Potency [17] 16.6 µM | Potency [9] 18.7 µM | Potency [10] 20.9 µM | Potency [11] 13.2 µM | Potency [4] 18.7 µM | Potency [5] 18.7 µM | Potency [6] 16.6 µM | Potency [15] 18.7 µM

CCCc1nc2c(C)cc(-c3nc4ccccc4n3C)cc2n1Cc1ccc(-c2ccccc2C(=O)O)cc1
active: Potency [10] 0.0026 µM | Potency [6] 4.18 µM
inactive: Potency [7] | Potency [8] | Potency [16] | Potency [2] | Potency [3] | Potency [12] | Potency [13] | Potency [9] | Potency [4] | Potency [5] | Potency [15]

CCN(CC)CCCC(C)Nc1nc(C)cc(Nc2ccc3nc(C)cc(N)c3c2)n1 (stereo unspecified)
active: Potency [7] 4.69 µM | Potency [2] 14.8 µM | Potency [3] 7.43 µM | Potency [11] 10.5 µM | Potency [6] 10.5 µM
inactive: Potency [8] | Potency [9] | Potency [4]

CCC(C)(C)C(=O)O[C@H]1C[C@@H](C)C=C2C=C[C@H](C)[C@H](CC[C@@H]3C[C@@H](O)CC(=O)O3)[C@H]21
inactive: Potency [1]
active: Potency [8] 18.7 µM | Potency [16] 20.9 µM | Potency [2] 16.6 µM | Potency [12] 26.4 µM | Potency [13] 13.2 µM | Potency [9] 14.8 µM | Potency [10] 7.43 µM | Potency [11] 14.8 µM | Potency [4] 18.7 µM | Potency [5] 18.7 µM | Potency [6] 6.62 µM

Cc1cccc(-c2[nH]c(C(C)(C)C)nc2-c2ccc3nccnc3c2)n1
active: Potency [7] 3.32 µM | Potency [8] 5.26 µM | Potency [3] 6.62 µM | Potency [12] 4.69 µM | Potency [9] 2.64 µM | Potency [10] 6.62 µM | Potency [11] 7.43 µM | Potency [14] 18.7 µM | Potency [4] 5.26 µM | Potency [5] 1.32 µM | Potency [6] 2.96 µM | Potency [15] 20.9 µM

Cc1cc(C=c2sc3nc4ccccc4n3c2=O)c(C)n1-c1ccccc1
active: Potency [16] 6.62 µM | Potency [13] 0.833 µM | Potency [14] 4.18 µM
inactive: Potency [8] | Potency [2] | Potency [3] | Potency [12] | Potency [9] | Potency [10] | Potency [4] | Potency [5] | Potency [6]

NCCc1ccc(O)c(O)c1
active: Potency [3] 20.9 µM | Potency [9] 18.7 µM | Potency [14] 20.9 µM | Potency [5] 14.8 µM | Potency [6] 16.6 µM | Potency [15] 7.43 µM
inactive: Potency [13] | Potency [4]

CC(C)C[C@H](NC(=O)[C@@H](O)[C@H](N)Cc1ccccc1)C(=O)O
inactive: Potency [8] | Potency [2] | Potency [3] | Potency [12] | Potency [10] | Potency [6]
active: Potency [7] 20.9 µM | Potency [16] 16.6 µM | Potency [13] 20.9 µM | Potency [9] 18.7 µM | Potency [11] 20.9 µM | Potency [4] 20.9 µM | Potency [5] 20.9 µM | Potency [15] 23.5 µM

CC1(C)SCCN(S(=O)(=O)c2ccc(OCC#CCO)cc2)[C@@H]1C(=O)NO
active: Potency [8] 2.64 µM | Potency [16] 2.35 µM
inactive: Potency [1] | Potency [2] | Potency [3] | Potency [9] | Potency [14] | Potency [4] | Potency [6]

Clc1cccc(Cl)c1NC1=NCCN1
inactive: Potency [7] | Potency [8] | Potency [16] | Potency [3] | Potency [12] | Potency [13] | Potency [9] | Potency [4] | Potency [5] | Potency [6]
